Sampled rows, rich in hits. Any-hit rate of the full collection: about 3.6%.
CRFR2-BP antag = CRF-BP/CRF-R2 complex antagonism; HEK293 CRF-R2/CRF-BP, CRF-induced calcium fluorescence; 350,000 compounds, 0.59% hits; inhibition, % at 11.8 µM; AID 588475;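 active = inhibition of the ligand-induced calcium signal above about 50% at the single tested concentration, limit read from the data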
NRP1-CendR mod = alters CendR peptide binding to human NRP-1. O14786. FAM-RPARPAR peptide binding to NRP-1, fluorescence polarization. inhibition, % at 25 µM. 360,000 compounds, 0.85% hits;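 active = inhibition or corrected inhibition above about 18%, plus a signal ratio from 0.5 to 1.5, limit read from the data, passing the limit was not always enough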
NadD inh = NadD (S. aureus) enzyme inhibition; 360,000 compounds, 0.78% hits; AID 602399; purified NadD enzyme, colorimetric absorbance read-out; inhibition, % at 20 µM; in the data active = inhibition above about 26%
FAS TE block = blocks the thioesterase domain of human fatty acid synthase. 360,000 compounds, 0.67% hits. AID 602261. P49327. recombinant FAS-TE, OMFH fluorogenic substrate, fluorescence endpoint. inhibition, % at 15 µM;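 active = compounds whose normalised, plate-corrected inhibition of enzyme fluorescence in the single-dose primary screen is 50% or more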
Myeloid diff MLP = myeloid differentiation induction. ER-HoxA9 myeloid progenitors, lysozyme-GFP differentiation, flow cytometry. calls only at 10 µM. 360,000 compounds, 1% hits;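 active = normalized GFP-positive differentiation at or above the plate's own cutoff, the solvent-only control mean plus 3 SD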;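 also: cells exposed to compound for four days before flow analysis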
Each line names hits and unclear results; the compound was inactive in the other large screens.

CCN(CC)S(=O)(=O)c1ccc(OC)c(NC(=O)c2cc([N+](=O)[O-])ccc2N2CCOCC2)c1	none
Cc1ccc(N2C(=O)c3n[nH]c(C)c3C2c2cccnc2)cc1 (stereo not drawn)	none
Cc1c(CC(Cl)(Cl)Cl)c2c(n1O)CC(C)(C)CC2=O	CRFR2-BP antag 74
COc1ccc([N+](=O)[O-])cc1NC(=O)C(C)OC(=O)C1CCCC1 (stereo not drawn)	none
Cc1cc2cc3c(=O)[nH]c(=O)nc-3n(CC(O)C(O)C(O)CO)c2cc1C (stereo not drawn)	NRP1-CendR mod 25
CCC1CCCCN1CCCNC(=O)c1ccc(CS(=O)(=O)c2ccc(Br)cc2)o1 (stereo not drawn)	none
COC(=O)c1cc(=O)nc(NN=Cc2ccc(C)cc2)s1	none (no result: CRFR2-BP antag)
O=C1C=C(c2cc3ccccc3o2)C[C@@H](c2ccc(F)cc2)C1	none
Cc1ccc(-c2cc(C(=O)N/N=C\c3cnn(C)c3C)c3ccccc3n2)cc1C	none
Cn1cccc1Cc1nnc(SCC(=O)NCC2CCCO2)n1C (stereo not drawn)	none
COc1ccc(CNC(=O)CN2C(=O)CSc3ccc(S(=O)(=O)N4CCOCC4)cc32)cc1	NRP1-CendR mod 33.2
CCOc1ccc(/C=C(\C#N)C(=O)NC2CC2)c(OCC)c1	CRFR2-BP antag 80
CC(C)(C)N1C(=O)[C@H]2[C@@H](c3ccc(Br)cc3)N3C(=O)N(c4cccc(Br)c4)C(=O)[C@@]3(Cc3ccccc3)[C@H]2C1=O	FAS TE block 86
Cc1cc(-c2csc(NCc3ccccc3)n2)c(C)n1C	NadD inh 42
CCCOc1cccc(-c2cc(C(=O)N/N=C/c3ccccn3)c3ccccc3n2)c1	none
CN(CC(=O)Nc1ccc(Cl)cc1)C1CCCCC1	none
Cc1cc(N2CCOCC2)c2c(N)cc(C)c(C)c2n1	NRP1-CendR mod 22.4
COc1ccc(NC(=S)NNc2ccc([N+](=O)[O-])cc2S(=O)(=O)Nc2ccc(C)cc2C)cc1	none
O=C(Nc1ccc2c(c1)OCCO2)C(c1cc2ccccc2o1)N1CCN(C/C=C/c2ccccc2)CC1 (stereo not drawn)	none (no result: CRFR2-BP antag)
O=C(C[C@@H]1C/C=C/CC[C@H](Cc2ccc(F)cc2)C(=O)O[C@H](c2ccccc2)CNC1=O)NCCO	none
COc1ccc(-c2cnc3c(NC(C)=O)cc(-c4ccsc4)cn23)cc1OC	Myeloid diff MLP active (no result: CRFR2-BP antag)
Cc1cccc(NC(=O)c2cc(S(=O)(=O)c3ccccc3)ccc2Cl)c1	CRFR2-BP antag 62, NRP1-CendR mod 34
Cc1cc(C)nc(Nc2nc(=O)c3ccccc3s2)n1	NRP1-CendR mod 21
COc1cccc(C(C)(O)c2nc(-c3cccc(NC(C)=O)c3)cs2)c1 (stereo not drawn)	none (no result: CRFR2-BP antag)
CCNC(=O)N(C)C[C@H]1N[C@@](Cc2ccccc2)(C(=O)OC)[C@H]2C(=O)N(C)C(=O)[C@@H]12	none
Cc1ccc(S(=O)(=O)N2C[C@H]3C(=O)C[C@@H](c4ccccc4)N(S(=O)(=O)c4ccc(C)cc4)[C@H]3C[C@H]2c2cccs2)cc1	none (no result: CRFR2-BP antag)
O=S(=O)(Nc1cccc(-n2cnnn2)c1)c1ccccc1F	none
Fc1ccc(-n2nnc(-c3cccnc3)n2)cc1	NRP1-CendR mod 27
CC1(C)Cc2cccc(C(=O)Nc3ccc(F)cc3F)c2O1	none
COc1ccc(S(=O)(=O)N2CCOCC2)cc1NC(=O)COC(=O)C1COc2ccccc2O1 (stereo not drawn)	NRP1-CendR mod 28
O=C(c1ccc2snnc2c1)N1CCSCC1	none
Cc1cc(C(=O)NNC(=O)C(CCC(N)=O)NS(=O)(=O)c2ccc(Cl)cc2)c(C)o1 (stereo not drawn)	CRFR2-BP antag 67
O=[N+]([O-])c1cc(/C=N\O)ccc1Oc1ccc(F)cc1	CRFR2-BP antag 79
Cc1cccc(NC(=O)CSCC(=O)N(C)Cc2ccc(Cl)c(Cl)c2)c1	none
Fc1ccc(-c2cc3nc(-c4ccccc4)cc(N4CCN(CCN5CCOCC5)CC4)n3n2)cc1	Myeloid diff MLP active
COc1cccc(OCCNC(=O)c2cc([N+](=O)[O-])cc([N+](=O)[O-])c2)c1	Myeloid diff MLP active
COc1ccc(Br)cc1/C=N/Nc1cccc(C(=O)O)c1	none
Cc1ccc(S(=O)(=O)N2CCN(Cc3csc(C)n3)CC2)cc1	Myeloid diff MLP active
Cc1cccc(N(C)C(=O)c2cc(S(=O)(=O)N3CCc4ccccc43)cn2C)c1	Myeloid diff MLP active
Cc1ccc(S(=O)(=O)N2CCOCC2)cc1NC(=O)CNc1ccccc1N1CCCC1=O	none
O=C1C(Cl)=C(N2CCC(C(=O)O)CC2)C(=O)c2ccccc21	NRP1-CendR mod 35
Cc1ccc(C)c(S(=O)(=O)N2CCN(C(=O)CSc3ccccc3F)CC2)c1	NRP1-CendR mod 24
CC(C)(C)OC(=O)N1CCN(C(=O)c2[nH]cnc2C(=O)NCc2ccccc2)CC1	NRP1-CendR mod 33.4
O=C(NCc1ccccc1)c1nc[nH]c1C(=O)N1CCN(c2ccccc2)CC1	NRP1-CendR mod 30.1
CCN1CCN(C(=O)CCNC(=O)Cn2cnc3ccccc3c2=O)CC1	none
COc1ccc(NC(=S)N2CCC(C(O)(c3ccccc3)c3ccccc3)CC2)cc1	none
COc1ccc(CN(C(=O)COc2ccccc2)c2ccccc2C(=O)O)cc1	none
CC(C)(C)C1COc2ccccc2N1C(=O)c1cccc(Cl)c1 (stereo not drawn)	none
Cc1cccc(NCCNc2cccc(C)c2)c1	none
NC(=O)C1CCCN(C(=O)c2ccc3nc(Cc4cccc(Cl)c4)oc3c2)C1 (stereo not drawn)	NRP1-CendR mod 27
O=c1cc(-c2ccccc2Cl)oc2cccc(O)c12	none
COC(=O)c1ccccc1NC(=O)Cn1cnc2c(cnn2-c2ccc(C)c(C)c2)c1=O	none (no result: NRP1-CendR mod, NadD inh, FAS TE block, Myeloid diff MLP)
N#CC1(c2ccccc2)CCC(=O)N1c1ccccc1 (stereo not drawn)	none
Nc1ccc(N2CCCCC2)c2nonc12	NRP1-CendR mod 29
Cc1onc(-c2c(F)cccc2Cl)c1C(=O)N1CCN(c2ncc(Br)cn2)CC1	CRFR2-BP antag 73.8
Cc1ccc(N(C(=O)c2nsc(Cl)c2Cl)C(C(=O)NC2CCCC2)c2ccc(O)cc2)cc1C (stereo not drawn)	CRFR2-BP antag 87.8, Myeloid diff MLP inconclusive
O=C(O)Cc1ccc(C(=O)c2ccc(Cl)cc2Cl)s1	none
CC1CCN(C(=O)c2[nH]cnc2C(=O)N[C@@H](C)C(=O)OC(C)(C)C)CC1	CRFR2-BP antag 54.2
CC(Nc1cccnc1)=C(C#N)C#N	none
C[C@@H]1CN([C@H](C)CO)C(=O)CCCn2nncc2CO[C@H]1CN(C)Cc1ccc2c(c1)OCCO2	none
Cn1nc(C(=O)NCC(c2cccs2)N2CCOCC2)c2ccccc2c1=O (stereo not drawn)	NRP1-CendR mod 27
COc1ccc(C(C(=O)NC(C)(C)C)N(CCC(C)C)C(=O)CCC(=O)Nc2cc(C)on2)cc1 (stereo not drawn)	Myeloid diff MLP active
CCOC(=O)c1ccccc1NS(=O)(=O)c1ccc(OCC)cc1	Myeloid diff MLP active
Cc1cccc(S(=O)(=O)NC(=O)C2(C)CCN2C(=O)Cc2ccccc2)c1 (stereo not drawn)	none (no result: CRFR2-BP antag)
C#CC[N+](C)(C)CCCCCCCCCC	Myeloid diff MLP inconclusive
COc1ccc(Cl)cc1NC(=O)c1cccc(-n2cnnn2)c1	NRP1-CendR mod 22
COC(=O)C[C@H]1c2cc(F)ccc2S(=O)(=O)N1C(C)C	NRP1-CendR mod 26

Screening results as filed in PubChem BioAssay.
